Source: PubChem BioAssay AID651734 (Southern Research Specialized Biocontainment Screening …, 2012)
Entries with a potency or affinity are not part of this list. Active and inactive are the calls of the source. How the calls were made is not given here.

Experiment: VEEV TC-83 cytopathic effect inhibition, confirmation, cell-based, TC-83 strain, set 7 (AID 651734)

Structure (SMILES)	outcome
COc1ccc(Nc2nc(=O)c3cccnc3s2)cc1	inactive
CCN1CCN(Cc2nc3ccc(-c4ccccn4)cc3c(=O)n2-c2ccccc2)CC1	inactive
CCN1CCN(C2c3ncccc3C(=O)N2c2ccccc2)CC1 (centres undefined)	inactive
COc1ccc(CNc2nc(=O)c3cccnc3s2)cc1	inactive
